Assay outcomes: PubChem BioAssay, National Center for Advancing Translational Sciences (NCATS)
HP1b chromo inh – inhibitors of HP1-beta chromodomain binding to methylated histone tails; P83916; AlphaScreen HP1-beta / biotin-H3K9me3 peptide binding; Potency, µM (doses to about 114 µM), hits mostly inhibitors; 0.56% of 390,000 active; AID 540317; also: nearly all actives have a fitted effect of over 70% in size
Target sequence (P83916 whole entry, looked up): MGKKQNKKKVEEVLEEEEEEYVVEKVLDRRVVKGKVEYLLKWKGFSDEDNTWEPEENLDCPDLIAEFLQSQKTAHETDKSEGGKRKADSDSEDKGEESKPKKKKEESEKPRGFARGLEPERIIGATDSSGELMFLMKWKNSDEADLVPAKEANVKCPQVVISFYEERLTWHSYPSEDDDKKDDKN
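Compound inhibition of the preformed complex between 50 nM HP1-beta and 50 nM biotinylated H3K9me3 peptide was read by AlphaScreen. Buffer was PBS pH 7.4 with 0.01% Tween-20. Incubations ran 30 min at room temperature, with 10 ug/mL donor/acceptor beads.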
G9a block – inhibitors of human histone lysine methyltransferase G9a; G9a H3K9 monomethylation, AlphaScreen, 2 h; Potency, µM (doses to about 102 µM), usual class: inhibitors; 8.8% of 350,000 active; AID 504332; also: nearly all actives have a fitted effect of over 75% in size
Target sequence (Q96KQ7 913-1193 limits assumed): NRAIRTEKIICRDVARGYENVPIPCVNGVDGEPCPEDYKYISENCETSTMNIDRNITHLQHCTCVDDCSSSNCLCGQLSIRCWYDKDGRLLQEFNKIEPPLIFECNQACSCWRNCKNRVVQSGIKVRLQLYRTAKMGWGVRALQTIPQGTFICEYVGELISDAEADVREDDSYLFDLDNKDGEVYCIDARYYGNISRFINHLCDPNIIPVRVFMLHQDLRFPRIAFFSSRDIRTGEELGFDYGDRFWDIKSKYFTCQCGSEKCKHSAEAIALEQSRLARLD
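Enzyme 20 nM + cpd, 15 min RT; add b-H3K9 pep 500 nM / SAM 20 uM; 2 h RT; anti-H3K9me1 Ab 0.5 ug/mL + SA donor / anti-rabbit acceptor beads 20 ug/mL each, 10 min; AlphaScreen read.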
PLK1 PBD block – PLK1 (human) polo-box domain binding inhibition; P53350; Plk1 PBD binding of FITC phosphopeptide, fluorescence polarization; Potency, µM, actives largely listed as inhibitors; 2.8% of 360,000 active; AID 720504; also: series mostly up to about 57 µM; nearly all actives have a fitted effect of over 65% in size
JMJD2A Tudor – blocks the human JMJD2A Tudor domain; AID 504339; 4.4% of 390,000 active; AlphaScreen JMJD2A-Tudor / H3K4me3 peptide binding; O75164; Potency, µM (doses to about 114 µM), actives largely listed as inhibitors; also: nearly all actives have a fitted effect of over 50% in size
BAZ2B inh – BAZ2B (human) inhibition. AlphaScreen BAZ2B-H3K14Ac peptide displacement. Potency, µM (highest dose often 114 µM), hits mostly inhibitors. Q9UIF8. 4.4% of 360,000 active; also: nearly all actives have a fitted effect of over 60% in size
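Compounds, titrated to a top concentration of 110 uM, were incubated 30 min at room temperature with preformed BAZ2B/acetyl-K14 H3 peptide complex (50 nM each). Proximity signal was measured by AlphaScreen after 20 min with beads.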
PI5P4Ka inh – PI5P4K alpha (human) kinase inhibition; P48426; PI5P4Kalpha enzyme, ADP-Glo luminescence, 60 min; stronger effect = lower value; max response, %; 1.2% of 330,000 active; AID 652105; active = max response of -50% or lower; inconclusive = between -30% and -50%; inactive = -30% or higher; also: value at the top dose of about 77 µM
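Luminescence from ADP-Glo served as readout of PI5P4Kalpha activity in a qHTS format. Reaction: enzyme, substrate, compound, ATP at 5 microM final, 60 min at RT.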
Each line names hits and unclear results; the compound was inactive in the other large screens. Shown are actives, neighbours in structure and some others; about 12% of the full set was active somewhere. Unless noted, calls follow the shape of the dose curve; as a rule, active = well fitted curve in the direction sought with a large enough effect; inconclusive = small, poorly fitted or top-dose-only effect, or another doubt; inactive = no such curve, though single readings can be large; an effect the other way counts as inactive or inconclusive.

O=C(O)c1[nH]c2ccccc2c1NS(=O)(=O)Cc1ccccc1	G9a block inconclusive, JMJD2A Tudor inconclusive
CN1CCN(C(=O)CCN2C(=O)/C(=C/c3cccc(Br)c3)SC2=S)CC1	G9a block 25µM
NC(=O)c1c(NC(=O)c2cc(-c3ccc(F)cc3)on2)sc2c1CCCC2	G9a block 1.78µM (no result: PLK1 PBD block, PI5P4Ka inh)
CCN(CC)CCN1C(=O)C(=O)/C(=C(/O)c2ccncc2)C1c1ccccc1F (stereo unspecified)	G9a block 79µM
CC(=O)c1ccc(N2CCN(CC(O)COC(c3ccccc3)c3ccccc3C)CC2)cc1 (stereo unspecified)	HP1b chromo inh 45µM, G9a block 8.9µM, JMJD2A Tudor 4.5µM, BAZ2B inh 25µM
Cc1cc(NC(=O)c2ocnc2C)no1	PLK1 PBD block 24µM, JMJD2A Tudor inconclusive (no result: PI5P4Ka inh)
CC(O)(c1cccc(F)c1)c1nc(-c2ccc3ccccc3c2)cs1 (stereo unspecified)	none (no result: HP1b chromo inh, G9a block, JMJD2A Tudor, BAZ2B inh)
Cc1ccc(S(=O)(=O)NCCC(=O)N2CCN(c3ccccc3)CC2)cc1C	none (no result: G9a block, BAZ2B inh)
O=C(O)C1Nc2ccc(Br)cc2C2C=CCC12 (stereo unspecified)	HP1b chromo inh 18µM, G9a block 1.8µM, PLK1 PBD block 5.3µM, JMJD2A Tudor 20µM, BAZ2B inh 3.2µM, PI5P4Ka inh -82
COc1ccc(S(=O)(=O)N2CCCC(C(=O)NCc3ccccn3)C2)cc1 (stereo unspecified)	none
O=C(NCCCN1CCOCC1)c1ccc2c(c1)N(Cc1c(F)cccc1Cl)C(=O)c1ccccc1S2	G9a block 35µM, JMJD2A Tudor inconclusive, BAZ2B inh inconclusive
COc1cc(C(N)=O)cc(Cl)c1OC	G9a block inconclusive
O=[N+]([O-])c1ccc(CN2CCN(c3ccc(F)cc3)CC2)o1	HP1b chromo inh inconclusive, G9a block inconclusive, JMJD2A Tudor 11.2µM, BAZ2B inh inconclusive
CN(C)CCCN(C(=O)c1ccc(S(=O)(=O)N2CCCCCC2)cc1)c1nc2cc3c(cc2s1)OCO3	none (no result: HP1b chromo inh, G9a block, JMJD2A Tudor, BAZ2B inh)
C=CCn1c(SC(F)F)nc2scc(-c3ccco3)c2c1=O	none
CCN(Cc1ccccc1)S(=O)(=O)c1ccc(C(=O)N(CCCN(C)C)c2nc3c(F)cccc3s2)cc1	G9a block inconclusive, JMJD2A Tudor inconclusive, BAZ2B inh inconclusive
Nc1ccc(N2CCCCC2)c(Cl)c1	G9a block 44.7µM
CC(C)n1c(=O)c2ccccc2n1S(C)(=O)=O	none (no result: HP1b chromo inh, G9a block, JMJD2A Tudor, BAZ2B inh)
C=CCOc1ccc(CN(C)CC(=O)Nc2ccccc2[N+](=O)[O-])cc1	HP1b chromo inh inconclusive, G9a block 14µM, JMJD2A Tudor 13µM (no result: BAZ2B inh)
Oc1ccc(NC(=S)N=Nc2c(O)[nH]c3ccccc23)cc1	HP1b chromo inh inconclusive, G9a block 50.1µM, JMJD2A Tudor inconclusive
CCOC(=O)c1c(C)n(C)c2ccc(O)c(CN(C)C)c12	G9a block inconclusive
C#CCOCCOCCOCCNc1nc(N2CCOCC2)nc(N2CCN(C(=O)[C@H](Cc3ccc(O)cc3)n3cc([C@@H](N)C(C)CC)nn3)CC2)n1 (stereo partly specified)	G9a block inconclusive, PLK1 PBD block inconclusive, JMJD2A Tudor inconclusive
CCOc1ccc2ncc(S(=O)(=O)c3ccccc3)c(N3CCN(c4ccccc4)CC3)c2c1	JMJD2A Tudor inconclusive (no result: G9a block, BAZ2B inh)
CCOC(=O)CSc1nc2sc3c(c2c(=O)n1Cc1ccccc1)CC(C)CC3 (stereo unspecified)	none (no result: PLK1 PBD block, PI5P4Ka inh)
O=C(O)c1ccc(N2C(=O)/C(=C/C=C/c3ccccc3)SC2=S)cc1	G9a block 45µM, PLK1 PBD block 27µM, JMJD2A Tudor inconclusive, BAZ2B inh inconclusive
O=[N+]([O-])c1ccccc1/C=N/N1CCN(c2ccncc2S(=O)(=O)N2CCCCC2)CC1	HP1b chromo inh inconclusive, G9a block inconclusive, JMJD2A Tudor 35.5µM, BAZ2B inh 31.6µM
COc1ccc(C(=O)NCC2CCCO2)cc1 (stereo unspecified)	none
O=C(NNc1ccccc1[N+](=O)[O-])Nc1ccc(F)cc1F	G9a block 32µM
O=C(/C=C/c1ccccc1)Oc1ccccc1C(=S)N1CCOCC1	G9a block 50.1µM
COc1cc(Cl)cc(NC(=O)CCN2CCN(C)CC2)c1	G9a block 50µM (no result: PI5P4Ka inh)
CCc1ccc(NC(=O)Cn2c(=O)n(Cc3ccco3)c(=O)c3oc4ccccc4c32)cc1	none (no result: PLK1 PBD block, PI5P4Ka inh)
Cc1ccc(C(=O)NCC(c2ccco2)N2CCc3ccccc32)cc1 (stereo unspecified)	G9a block 50µM, JMJD2A Tudor inconclusive, BAZ2B inh inconclusive
S=c1[nH]nc(C2CCCCC2)n1/N=C/c1cccc(Br)c1	G9a block 79.4µM
CC(=O)c1cccc(NC(=O)c2cc(S(=O)(=O)N3CCOCC3)cs2)c1	none (no result: G9a block)
Oc1ccccc1CNCCCN1CCOCC1	G9a block 8.91µM, JMJD2A Tudor 4.47µM, BAZ2B inh inconclusive
CCCCNC(=S)N=Nc1c(O)n(Cc2ccccc2)c2ccccc12	HP1b chromo inh inconclusive, G9a block 31.6µM, JMJD2A Tudor inconclusive, BAZ2B inh inconclusive
Cc1ccc(C)c(S(=O)(=O)c2c(N)n(/N=C/c3ccco3)c3nc4ccccc4nc23)c1	G9a block 50µM, BAZ2B inh inconclusive (no result: PI5P4Ka inh)
Cc1ccc(C)c(NC(=O)CSc2nnc(NC(=O)C3CC3)s2)c1	JMJD2A Tudor inconclusive
Cc1cc(C)n(CCc2nc3c4ccccc4nc(SCc4ccc(Cl)cc4)n3n2)n1	none (no result: PLK1 PBD block, PI5P4Ka inh)
CCOC(=O)c1c(N)sc(C(=O)N2CCCCCC2)c1C	none
O=C(O)c1ccc(CSc2nnnn2-c2ccc(F)cc2)cc1	none
COc1ccc(N2CCN(C(=O)c3ccc4c(c3)NC(=O)C(CSCc3ccc(C)cc3)N4)CC2)cc1 (stereo unspecified)	G9a block 7.9µM, BAZ2B inh inconclusive (no result: HP1b chromo inh, PLK1 PBD block, JMJD2A Tudor, PI5P4Ka inh)
COc1cccc(-c2nnc(NC(=O)c3cccs3)s2)c1	none
O=C(/C=C/c1ccco1)N(c1ccccn1)c1ccccn1	HP1b chromo inh 32µM, G9a block 13µM, PLK1 PBD block inconclusive, JMJD2A Tudor 22µM, BAZ2B inh 22µM, PI5P4Ka inh inconclusive
Cc1ccc(C)c(C(=O)COC(=O)CNS(=O)(=O)c2ccccc2)c1	G9a block 70.8µM, PLK1 PBD block inconclusive
Cn1ncc(N=Cc2c(O)ccc3ccccc23)c1C(=O)Nc1cccc(Cl)c1	G9a block 7.94µM, JMJD2A Tudor inconclusive, BAZ2B inh 50.1µM
CCNC(=O)C(C)Sc1ccc(Cl)cc1 (stereo unspecified)	none
O=C(O)CCc1ccc(-c2ccc(Br)cc2)n1CC(=O)O	G9a block inconclusive, BAZ2B inh inconclusive (no result: PI5P4Ka inh)
N#C/C(=C\c1ccc(O)c(O)c1)C(=O)N1CCc2ccccc21	HP1b chromo inh inconclusive, G9a block 6.31µM, JMJD2A Tudor 15.8µM, BAZ2B inh 8.91µM
S=c1[nH]nc(-c2ccc3ccccc3n2)n1-c1ccccc1	G9a block 1.6µM, JMJD2A Tudor inconclusive
CCCNC(=O)C1(C)CCN(C(=O)Cc2ccc3ccccc3c2)C1 (stereo unspecified)	none (no result: HP1b chromo inh, G9a block, JMJD2A Tudor, BAZ2B inh)
CC(CNC(=O)COc1ccc2c(c1)OCO2)c1ccccc1 (stereo unspecified)	none
CCc1nc(NCc2cccnc2)c2oc3ccccc3c2n1	G9a block 50µM
COc1cccc(C2=CC(c3ccccc3)n3nnnc3N2)c1 (stereo unspecified)	G9a block 39.8µM (no result: PI5P4Ka inh)
O=[N+]([O-])c1cc(Br)c(O)c(/C=N/Nc2nnnn2-c2cccc3ccccc23)c1	PLK1 PBD block 13.4µM, JMJD2A Tudor 56.2µM, BAZ2B inh 79.4µM (no result: PI5P4Ka inh)
